Test results as given in PMC4336329 (PLoS ONE, 2015).
In all, about 310,000 compounds went through this assay and about 14,000 (4.5%) showed an effect of 50% or more. The effect is printed as a negative number. The list comes from a sample in which strong results are over-represented; it also holds similar structures and randomly drawn compounds.

Target: human ether-à-go-go-related gene (hERG) potassium channel (human, UniProt Q12809)
Test: primary screen, population patch clamp on CHO cells stably expressing hERG; higher = less effect of the substance
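Further: peak tail current of the secondary pulse compared with the same well before compound.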

Chain of human ether-à-go-go-related gene (hERG) potassium channel (Q12809 whole entry, looked up): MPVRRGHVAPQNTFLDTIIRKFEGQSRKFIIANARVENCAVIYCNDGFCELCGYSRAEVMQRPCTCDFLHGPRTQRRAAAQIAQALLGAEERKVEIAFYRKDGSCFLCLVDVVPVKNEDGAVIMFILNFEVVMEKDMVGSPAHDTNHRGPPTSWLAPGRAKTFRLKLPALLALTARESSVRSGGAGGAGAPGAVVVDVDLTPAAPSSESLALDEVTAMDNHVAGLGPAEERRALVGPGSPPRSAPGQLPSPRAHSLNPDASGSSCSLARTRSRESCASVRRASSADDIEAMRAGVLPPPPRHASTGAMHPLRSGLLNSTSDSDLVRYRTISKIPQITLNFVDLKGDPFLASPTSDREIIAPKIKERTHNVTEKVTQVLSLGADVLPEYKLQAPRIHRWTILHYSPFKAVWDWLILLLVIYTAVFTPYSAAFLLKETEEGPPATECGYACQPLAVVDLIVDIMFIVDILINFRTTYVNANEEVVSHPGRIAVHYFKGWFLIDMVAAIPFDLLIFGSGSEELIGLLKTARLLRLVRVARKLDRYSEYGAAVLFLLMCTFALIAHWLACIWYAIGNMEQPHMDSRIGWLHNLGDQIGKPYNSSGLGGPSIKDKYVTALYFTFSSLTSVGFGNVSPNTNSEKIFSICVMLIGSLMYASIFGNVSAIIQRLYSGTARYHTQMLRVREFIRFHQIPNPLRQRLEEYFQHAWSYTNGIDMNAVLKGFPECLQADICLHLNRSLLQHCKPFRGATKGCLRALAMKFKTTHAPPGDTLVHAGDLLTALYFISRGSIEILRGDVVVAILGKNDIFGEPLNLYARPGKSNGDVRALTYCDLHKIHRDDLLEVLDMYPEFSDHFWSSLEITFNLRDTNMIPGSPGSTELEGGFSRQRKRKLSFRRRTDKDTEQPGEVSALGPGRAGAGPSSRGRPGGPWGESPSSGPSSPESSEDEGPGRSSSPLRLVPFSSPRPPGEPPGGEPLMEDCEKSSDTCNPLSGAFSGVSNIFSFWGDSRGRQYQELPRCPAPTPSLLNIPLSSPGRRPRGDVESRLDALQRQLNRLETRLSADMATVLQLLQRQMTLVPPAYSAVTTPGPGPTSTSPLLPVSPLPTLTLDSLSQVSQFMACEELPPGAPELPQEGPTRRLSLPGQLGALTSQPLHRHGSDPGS

Q: With C=C[C@@]1(C)CC(=O)[C@]2(O)[C@@]3(C)[C@@H](O)CCC(C)(C)[C@@H]3[C@H](OC(C)=O)[C@H](O)[C@@]2(C)O1 as the molecule, how does the “hERG current change (%, negative = inhibition) at 10uM” value read?
A: Its value is 7.62%.

Q: How did the “hERG current change (%, negative = inhibition) at 10uM” value turn out when CC(=O)N1CC(C)Sc2ccc(S(=O)(=O)NCc3ccccc3Cl)cc21 (stereo not shown) was run?
A: The value was -8.78%.

Q: For CCCC(=O)Nc1ccc2c(c1)nc(CCN1CCN(c3ccccn3)CC1)n2C, which “hERG current change (%, negative = inhibition) at 10uM” value is on record?
A: The value was -25.5%.

Q: For Cc1ccc(OCc2nnc(SCC(=O)Nc3sc(C)c(C)c3C#N)n2C)cc1, which “hERG current change (%, negative = inhibition) at 10uM” value is on record?
A: Its value is 12.8%.

Q: CC(C)Cc1ccc(CN2CCCC(NC(=O)c3ccnn3C)C2)cc1 (stereo not shown) was tested. Which “hERG current change (%, negative = inhibition) at 10uM” value did it give?
A: The value was -68.7%.

Q: Which “hERG current change (%, negative = inhibition) at 10uM” value does the source give for Cc1ccc(OC(=O)CCc2c(C)nc3ncnn3c2C)cc1 here?
A: Its value is -8.47%.

Q: For FC(F)(F)c1ccc(CN2CCN(Cc3ccco3)CC2)cc1.O=C(O)C(=O)O, which “hERG current change (%, negative = inhibition) at 10uM” value is on record?
A: The value was 0.168%.

Q: Which “hERG current change (%, negative = inhibition) at 10uM” value does the source give for CC(C)Cc1cc(CN2CCC(CO)(Cc3ccccc3)CC2)[nH]n1 here?
A: The value was -71.6%.

Q: How did the “hERG current change (%, negative = inhibition) at 10uM” value turn out when Cn1c(O)c(C=NCCN2CCN(C(=O)c3ccccc3)CC2)c(=O)n(C)c1=O was run?
A: Its value is -16.6%.

Q: How did the “hERG current change (%, negative = inhibition) at 10uM” value turn out when Cl.O=C(CN1CCCCC1)c1ccc(F)cc1 was run?
A: Its value is 1.94%.

Q: With Cl.c1ccc2c(c1)nc1n2CCN1CCN1CCCC1 as the molecule, how does the “hERG current change (%, negative = inhibition) at 10uM” value read?
A: Its value is -3.08%.

Q: For COc1cccc(CN2CC(C(=O)N(C)Cc3ccnc4ccccc34)CCC2=O)c1 (stereo not shown), which “hERG current change (%, negative = inhibition) at 10uM” value is on record?
A: The value was -10.2%.

Q: How did the “hERG current change (%, negative = inhibition) at 10uM” value turn out when Cc1nc2c(o1)CCc1ccccc1C2N1CCN(C)CC1.O=C([O-])/C=C\C(=O)[O-] (stereo not shown) was run?
A: Its value is 12.4%.

Q: With C=CCNC(=S)N1CCN(c2ccccc2Cl)CC1 as the molecule, how does the “hERG current change (%, negative = inhibition) at 10uM” value read?
A: The value was -6.87%.

Q: How did the “hERG current change (%, negative = inhibition) at 10uM” value turn out when CCn1c2ccccc2c2nnc(SCc3ccccc3)nc21 was run?
A: The value was -3.61%.

Q: Which “hERG current change (%, negative = inhibition) at 10uM” value does the source give for Cc1ccc(C(=O)OCC(=O)NC(=O)NCc2ccccc2)cc1C here?
A: Its value is 7.95%.

Q: Cn1nc(C(=O)NC2CCCCC2)c2c1-c1ccccc1S(=O)(=O)C2 was tested. Which “hERG current change (%, negative = inhibition) at 10uM” value did it give?
A: Its value is 11.7%.

Q: For CCOc1ccc(NC(=O)c2ccc(-c3csc(C)n3)cc2)cc1, which “hERG current change (%, negative = inhibition) at 10uM” value is on record?
A: The value was 16.5%.

Q: With OCCC1CN(Cc2cnn(-c3ccc(F)cc3)c2)CCN1Cc1ccsc1 (stereo not shown) as the molecule, how does the “hERG current change (%, negative = inhibition) at 10uM” value read?
A: The value was -65.7%.

Q: CC(=O)c1c(C)[nH]c(C(=O)Nc2nc(-c3ccc(-c4ccccc4)cc3)cs2)c1C was tested. Which “hERG current change (%, negative = inhibition) at 10uM” value did it give?
A: The value was 19.3%.

Q: Which “hERG current change (%, negative = inhibition) at 10uM” value does the source give for CC1CCCCN1Cc1c(O)ccc2c(=O)c(-c3nc4ccccc4s3)coc12 (stereo not shown) here?
A: Its value is -48%.

Q: CC1(C)CC(NC(=O)c2cc(Cl)ccc2Cl)CC(C)(C)N1 was tested. Which “hERG current change (%, negative = inhibition) at 10uM” value did it give?
A: The value was -1.21%.

Q: How did the “hERG current change (%, negative = inhibition) at 10uM” value turn out when COc1ccc2nc(C)cc(N/N=C/c3ccccc3)c2c1 was run?
A: The value was -17.1%.

Q: Which “hERG current change (%, negative = inhibition) at 10uM” value does the source give for OCCC1CN(Cc2cccs2)CCN1Cc1ccccc1 (stereo not shown) here?
A: The value was -20.9%.

Q: Which “hERG current change (%, negative = inhibition) at 10uM” value does the source give for O=C(NCCCN1CCOCC1)c1cc(-c2ccc(Br)cc2)on1 here?
A: Its value is -58.6%.

Q: How did the “hERG current change (%, negative = inhibition) at 10uM” value turn out when Cc1ccc(NC(=O)C(C)SCc2nc3sc(C)c(C)c3c(=O)[nH]2)nc1 (stereo not shown) was run?
A: The value was -10.7%.

Q: Which “hERG current change (%, negative = inhibition) at 10uM” value does the source give for Cn1ccc(NC(=O)c2ccc(Cl)cc2Cl)n1 here?
A: The value was 7.79%.

Q: For COc1ccccc1C(=O)Nc1nnc(S(=O)(=O)N2CCCCCC2)s1, which “hERG current change (%, negative = inhibition) at 10uM” value is on record?
A: The value was 3.54%.

Q: CN(CC1COc2ccccc2O1)C(=O)c1ccc(Cl)c(S(=O)(=O)N2CCCCCC2)c1 (stereo not shown) was tested. Which “hERG current change (%, negative = inhibition) at 10uM” value did it give?
A: The value was -25.8%.

Q: For CCc1cc2c(=O)c(-c3nc4ccccc4n3C)c(C)oc2c(CN2CCN(C)CC2)c1O, which “hERG current change (%, negative = inhibition) at 10uM” value is on record?
A: Its value is 14.3%.

Q: Which “hERG current change (%, negative = inhibition) at 10uM” value does the source give for COc1ccc(S(=O)(=O)N2CCOCC2)cc1N(C)S(=O)(=O)c1ccc(C)cc1 here?
A: Its value is 0.666%.

Q: Which “hERG current change (%, negative = inhibition) at 10uM” value does the source give for COCCCn1c(=O)c2sccc2n2c(CCCC(=O)NCc3cccc(OC)c3)nnc12 here?
A: The value was -6.59%.

Q: How did the “hERG current change (%, negative = inhibition) at 10uM” value turn out when O=C(CNC(=O)/C(=C\c1ccc(F)cc1)NC(=O)c1ccccc1)OCc1ccccc1 was run?
A: Its value is -80.7%.

Q: How did the “hERG current change (%, negative = inhibition) at 10uM” value turn out when CC(=O)Oc1ccc2c(=O)c(-c3ccccc3)c(C)oc2c1 was run?
A: Its value is 16.2%.

Q: For C=CCn1c(SCc2ccc(OC)cc2)nnc1-c1cccnc1, which “hERG current change (%, negative = inhibition) at 10uM” value is on record?
A: The value was -26.9%.

Q: With c1cc(-c2cn(C[C@H]3CC[C@@H]([C@@H]4CC[C@H](Cn5cc(-c6ccsc6)nn5)O4)O3)nn2)cs1 as the molecule, how does the “hERG current change (%, negative = inhibition) at 10uM” value read?
A: The value was -75.5%.

Q: Which “hERG current change (%, negative = inhibition) at 10uM” value does the source give for CCN1CCN(CC(=O)Nc2ccc(Cl)c(Cl)c2)C(=O)C1=O here?
A: The value was -5.76%.

Q: How did the “hERG current change (%, negative = inhibition) at 10uM” value turn out when COc1ccc(/C=N\NC(=O)CNC(=O)C2COc3ccccc3O2)cc1[N+](=O)[O-] (stereo not shown) was run?
A: The value was -73.8%.

Q: Which “hERG current change (%, negative = inhibition) at 10uM” value does the source give for CSc1ncccc1C(=O)Nc1ccc(S(=O)(=O)N2CCCC2)cc1 here?
A: Its value is -16.6%.

Q: Which “hERG current change (%, negative = inhibition) at 10uM” value does the source give for Cc1ccc(OCCN2CCN(C(=O)CCC(=O)Nc3nnc(C)s3)CC2)cc1 here?
A: The value was -7.69%.

Q: COc1ccc(Cl)cc1NC(=O)NC1CCCCC1 was tested. Which “hERG current change (%, negative = inhibition) at 10uM” value did it give?
A: Its value is 10.3%.

Q: With CCOC(=O)C1(CCc2ccccc2)CCN(C(=O)C(C)n2cncn2)CC1 (stereo not shown) as the molecule, how does the “hERG current change (%, negative = inhibition) at 10uM” value read?
A: The value was -14.3%.

Q: How did the “hERG current change (%, negative = inhibition) at 10uM” value turn out when Cc1ccc(S(=O)(=O)NCC(c2cccnc2)N2CCc3ccccc32)cc1 (stereo not shown) was run?
A: The value was -2.1%.

Q: With COc1ccc(C)cc1NC(=O)C1CCN(C(=O)C2CC(=O)N(c3ccc(C)cc3)C2)CC1 (stereo not shown) as the molecule, how does the “hERG current change (%, negative = inhibition) at 10uM” value read?
A: The value was -23.1%.

Q: Which “hERG current change (%, negative = inhibition) at 10uM” value does the source give for CCCS(=O)(=O)N1CCCC(C(=O)NCCCN2CCN(c3ccccc3F)CC2)C1 (stereo not shown) here?
A: The value was -21.1%.

Q: For CC1(C)CC(=O)C=C(Nc2cccc(F)c2)C1, which “hERG current change (%, negative = inhibition) at 10uM” value is on record?
A: Its value is 17%.

Q: How did the “hERG current change (%, negative = inhibition) at 10uM” value turn out when O=C(c1cc(C2CC2)on1)N1CCN(c2ccc(F)cc2)CC1 was run?
A: The value was -43.4%.

Q: For CCCCCN(C(=O)CCC(=O)OCc1ccc(Cl)cc1Cl)c1c(N)n(CCCC)c(=O)[nH]c1=O, which “hERG current change (%, negative = inhibition) at 10uM” value is on record?
A: The value was -50.1%.

Q: For O=C(CC1SC(=O)N(Cc2ccccc2)C1=O)Nc1nccs1 (stereo not shown), which “hERG current change (%, negative = inhibition) at 10uM” value is on record?
A: The value was 3.22%.

Q: Which “hERG current change (%, negative = inhibition) at 10uM” value does the source give for Cc1ccc(S(=O)(=O)NNC(=O)c2ccc3ccccc3n2)cc1 here?
A: Its value is 3.47%.

Q: Cc1oc(-c2cccc(Cl)c2)nc1CN1CCC(C(=O)NC2CC2)CC1 was tested. Which “hERG current change (%, negative = inhibition) at 10uM” value did it give?
A: Its value is 16.2%.

Q: How did the “hERG current change (%, negative = inhibition) at 10uM” value turn out when COCc1ccc(C(=O)N2CCCC(N3CCN(c4ccc(F)cc4)CC3)C2)o1 (stereo not shown) was run?
A: Its value is -47.3%.
